Source: PubChem BioAssay (National Center for Advancing Translational Sciences (NCATS))
The full list was thinned out, with hits kept by preference.
Giardia FBPA inh: Giardia lamblia aldolase inhibition. purified Giardia FBPA. Potency, µM (doses to about 59.6 µM), without a hit: top-dose activity, negative = inhibition, usual class: inhibitors. 0.71% of 290,000 active; further: potency means the concentration at half of the fitted maximal effect; on the % scale 0 is the no-effect control and ±100 the full control effect; nearly all actives have a fitted effect of over 55% in size
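40 nM FBPA preincubated 10 min at RT with compound (up to 57.5 uM final), then substrate plus GAPDH/TPI/NAD/arsenate coupling and diaphorase/resazurin added. Fluorescence read after 20 min at RT, 525/598 nm.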
TbPYK inhibitor: inhibitors of Trypanosoma brucei pyruvate kinase | TbPYK enzyme, Kinase-Glo Plus ATP luminescence, 45 min | Potency, µM (series often up to 76.8 µM), for inactives: at the highest dose activity, negative = inhibition, actives largely listed as inhibitors | 0.12% of 410,000 active | AID 624173; further: potency means the concentration at half of the fitted maximal effect; on the % scale 0 is the no-effect control and ±100 the full control effect; nearly all actives have a fitted effect of over 50% in size
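Quantitative HTS: titrated library compounds versus trypanosomal pyruvate kinase in TEA buffer (pH 7.2) containing KCl, MgCl2, BSA and Tween-20. Reactions were initiated with ADP, 130 uM final. Kinase-Glo Plus luminescence was read after 45 min at RT.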
RE007 growth inh: less growth of the S. pombe RE007 Vpr strain | 0.21% of 360,000 active | Potency, µM (top dose mostly 92.2 µM), for the others: at the highest dose activity change, negative = less growth, most hits filed as inhibitors | AID 651644 | S. pombe RE007 Vpr strain, BacTiter-Glo ATP luminescence, 24 h; active means well fitted falling curve with a large enough effect; inconclusive means small, poorly fitted or top-dose-only effect; inactive means no such curve, though single readings can be large or run the other way; further: potency means the concentration at half of the fitted maximal effect; on the % scale 0 is the no-effect control and ±100 the full control effect; nearly all actives have a fitted effect of over 50% in size
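Fission yeast RE007 carrying one integrated HIV-1 vpr copy, seeded at OD 0.01 in PMG+AL medium with 23 nL pinned compound. Grown 24 h at 30 degrees; viability read by BacTiter-Glo luminescence after 5 min.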
Shiga toxin inh: inhibitors of Shiga toxin in Vero cells. Vero cells, Shiga toxin protein synthesis inhibition reporter. inhibition, % at 38.7 µM. 9.2% of 290,000 active; in the data active means inhibition mostly above about 28%, no sharp cut-off; inactive means mostly below about 43%; further: 0% is about no effect
LmPK inh: blocks Leishmania mexicana pyruvate kinase activity | AID 1721 | 0.37% of 290,000 active | purified LmPK, Kinase-Glo ATP luminescence, 1 h | Q27686 | Potency, µM (series often up to 57.5 µM), for the others: at the top dose activity change, negative = inhibition, usual class: inhibitors; further: potency means the concentration at half of the fitted maximal effect; on the % scale 0 is the no-effect control and ±100 the full control effect
Target sequence (Q27686 whole entry, looked up): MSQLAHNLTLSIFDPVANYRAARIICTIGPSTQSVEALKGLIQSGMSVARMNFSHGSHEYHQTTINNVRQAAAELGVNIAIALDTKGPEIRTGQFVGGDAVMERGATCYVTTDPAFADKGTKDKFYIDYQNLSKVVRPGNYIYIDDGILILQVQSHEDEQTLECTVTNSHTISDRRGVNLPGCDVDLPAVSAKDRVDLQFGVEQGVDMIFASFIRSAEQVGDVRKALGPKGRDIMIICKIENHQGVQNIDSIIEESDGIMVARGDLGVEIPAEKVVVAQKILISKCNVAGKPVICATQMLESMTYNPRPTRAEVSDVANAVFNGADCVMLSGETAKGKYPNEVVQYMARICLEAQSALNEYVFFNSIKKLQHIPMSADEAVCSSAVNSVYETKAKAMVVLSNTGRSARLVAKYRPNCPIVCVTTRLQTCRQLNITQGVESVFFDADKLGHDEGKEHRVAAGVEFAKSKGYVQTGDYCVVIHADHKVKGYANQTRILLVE
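Purified LmPK (0.1 nM) with 0.5 mM PEP and 0.1 mM ADP in imidazole buffer pH 7.2 with MgCl2/KCl, 1 h at room temperature. ATP formed was read by luciferase luminescence and normalized to no-enzyme and uninhibited controls.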
CHX counter: counter-screen for Shiga toxin inhibitors: cycloheximide protein synthesis inhibition. cell reporter, cycloheximide protein synthesis inhibition counterscreen. 12% of 300,000 active. max response, %; in the data active means max response mostly above about 13%, no sharp cut-off; inactive means mostly below about 14%; further: read at 38.3 µM for the half of the compounds with a filed dose; 0% is about no effect
* hit, by the source's call; ? = inconclusive; . = no result given. Unless noted, the call rests on the fitted dose curve; in most records, active means well fitted curve in the direction sought with a large enough effect; inconclusive means small, poorly fitted or top-dose-only effect, or another doubt; inactive means no such curve, though single readings can be large; an effect the other way counts as inactive or inconclusive.

SMILES	Giardia FBPA inh	TbPYK inhibitor	RE007 growth inh	Shiga toxin inh	LmPK inh	CHX counter
CCOc1ccccc1NC(=O)NCc1ccc2c(c1)CCN2C(=O)c1ccccc1	.	9%	.	.	.	.
OCCNc1cnc2ccccc2n1	4%	-19%	-15%	51*	-1%	19*
COCC(=O)Nc1ccc(-c2cn3cccnc3n2)cc1	0%	3%	1%	36	-10%	27*
O=C(NC(c1ccccc1)C(Cl)Cl)c1ccccc1 (stereo not drawn)	0%	3%	-9%	3	4%	-1
CCCSc1nnc(NC(=O)c2cc(=O)c3ccccc3o2)s1	.	3%	.	.	.	.
CN(C)S(=O)(=O)Oc1cccc(C(=O)Nc2ccc([N+](=O)[O-])cc2)c1	2%	-2%	-9%	79*	9%	50*
CSc1ncc(C(=O)Nc2ccc(Cl)cc2)c(C)n1	1%	-8%	9%	39*	-4%	14
COc1ccc(-n2c(SCC(=O)NCc3ccc(C)cc3)nc3n[nH]c(C)c3c2=N)cc1	.	-1%	.	.	.	.
COc1ccc(N=Cc2c(O)n(CC3CCCO3)c(=O)[nH]c2=O)cc1 (stereo not drawn)	-6%	0%	3%	28	-2%	11*
COc1cc(Cl)c(NC(=O)CCS(=O)(=O)c2cc3c(cc2Cl)NC(=O)CO3)c(OC)c1	.	1%	.	.	.	.
C/C(=C(/CCOC(=O)c1ccccc1)SS/C(CCOC(=O)c1ccccc1)=C(\C)N(C=O)Cc1cnc(C)nc1N)N(C=O)Cc1cnc(C)nc1N	.	-10%	.	.	.	.
O=C(Nc1nnc(Cc2ccc(Cl)cc2)s1)c1cccs1	3%	4%	0%	16	11%	-1
CCOC(=O)c1c(C)[nH]c(C)c1S(=O)(=O)N(C)CC(=O)Nc1ccc(C)cc1Br	.	0%	.	.	.	.
O=C1CC2(CCCC2)CC(=O)N1CCNC[C@H]1COc2ccccc2O1	3%	.	.	.	.	.
Cc1ccc(CNC(=S)N2CCOCC2)cc1	4%	-2%	2%	2	1%	-6
C[C@@H]1[C@H](O)[C@@H](C)/C=C/C=C/C=C/C=C/C=C/C=C/C=C/[C@H](O[C@@H]2O[C@H](C)[C@@H](O)[C@H](N)[C@@H]2O)C[C@@H]2O[C@](O)(C[C@@H](O)C[C@@H](O)[C@H](O)CC[C@@H](O)C[C@@H](O)CC(=O)O[C@H]1C)C[C@H](O)[C@H]2C(=O)O	.	2%	.	.	.	.
O=C(Nc1ccc(-c2cn3ccsc3n2)cc1)C1CC1	0%	-5%	?	43*	-26%	61*
COc1ccc(NC(=O)c2cn(CC(C)C)c(=O)c3cc(OC)c(OC)cc23)cc1Cl	.	-10%	.	.	.	.
Cc1ccc(-c2nc3cc(C)ccc3o2)cc1	-8%	1%	4%	118*	?	33*
Clc1ccccc1NN=Cc1ccccn1	.	2%	4%	.	.	.
COc1ccc(NC(=S)N/N=C/c2cccn2Cc2ccc(F)cc2)cc1	18%	4%	11%	46*	1%	11
COc1ccccc1/C=N\N=C(\N)c1ccccn1	10%	1%	1%	89*	-20%	55*
Cc1ccc(NC(=O)c2cc3nc(C)cc(C)n3n2)cc1	-9%	-19%	18%	101*	-1%	47*
CCOC(=O)/C=C/C(=O)Nc1cccc([N+](=O)[O-])c1	-6%	?	8.9µM*	49	-4%	38*
CNC(=O)c1csc(-c2ccc(C)cc2)n1	4%	-9%	-21%	45*	-10%	24*
O=[N+]([O-])c1ccc(-c2cnc[nH]2)cc1	1%	-2%	3%	53*	7%	26*
Cc1c(C(=O)N/N=C/c2ccncc2)no[n+]1[O-]	-13%	-19%	-16%	-3	-11%	21*
COc1ccc(N2C(=O)Cc3cc(OC)c(OC)cc3C2c2ccc(F)cc2)cc1 (stereo not drawn)	.	4%	.	.	.	.
O=C(N/N=C/c1c(O)n(Cc2ccco2)c(=O)[nH]c1=O)c1ccccc1O	?	-14%	-4%	73*	15%	22*
COc1ccc(NC(=O)Cn2cc(C(=O)C3CCCCC3)c3ccccc32)cc1	.	-1%	.	.	.	.
